This is a sample that favours compounds with a hit; in the whole collection about 2.4% have one here.
POLH inh – DNA polymerase eta (human) inhibition | recombinant Pol eta, fluorescent DNA replication assay | Q9Y253 | 390,000 tested, 1.2% active | Potency, µM (top dose mostly 114 µM), inactives show at the top dose activity change, negative = inhibition, hits mostly inhibitors; further: on the % scale 0 is the no-effect control and ±100 the full control effect
Target sequence (Q9Y253 whole entry, looked up): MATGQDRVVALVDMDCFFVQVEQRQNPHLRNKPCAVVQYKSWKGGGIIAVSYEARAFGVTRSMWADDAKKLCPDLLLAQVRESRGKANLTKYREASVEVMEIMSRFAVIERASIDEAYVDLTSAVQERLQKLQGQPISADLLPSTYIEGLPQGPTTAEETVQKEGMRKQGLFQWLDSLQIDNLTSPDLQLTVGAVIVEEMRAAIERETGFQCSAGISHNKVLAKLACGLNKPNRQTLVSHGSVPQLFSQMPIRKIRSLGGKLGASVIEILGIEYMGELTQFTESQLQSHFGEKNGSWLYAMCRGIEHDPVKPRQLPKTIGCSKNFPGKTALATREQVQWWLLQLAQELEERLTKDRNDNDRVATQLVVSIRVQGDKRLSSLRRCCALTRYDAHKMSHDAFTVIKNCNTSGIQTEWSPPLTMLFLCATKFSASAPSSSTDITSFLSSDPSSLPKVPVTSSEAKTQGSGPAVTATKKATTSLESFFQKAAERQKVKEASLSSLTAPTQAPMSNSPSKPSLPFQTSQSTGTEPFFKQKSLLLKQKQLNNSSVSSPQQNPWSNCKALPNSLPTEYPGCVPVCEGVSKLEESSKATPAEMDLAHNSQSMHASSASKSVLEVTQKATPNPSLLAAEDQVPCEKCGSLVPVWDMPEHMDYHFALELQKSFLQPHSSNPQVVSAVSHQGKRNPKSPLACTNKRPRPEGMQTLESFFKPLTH
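Pol eta (10 nM) was preincubated with compounds for 15 min at room temperature, after which fluorescent replication substrate (50 nM final) was added to start the reaction. Fluorescence was read kinetically at 0 and 10 min.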
Pol iota inh – inhibitors of human DNA polymerase iota; AID 588590; 390,000 tested, 1% active; Potency, µM (top dose mostly 115 µM), inactives show top-dose activity, negative = inhibition, hits mostly inhibitors; Pol iota fluorescent replication assay, 10 min; Q9UNA4
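Fluorescent replication assay read twice, at 0 min and 10 min after adding 50 nM (final) substrate. Enzyme (10 nM) and compounds were first incubated 15 min at room temperature; enzyme-free buffer wells were negative controls.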
FEN1 inhibitor – blocks human flap endonuclease 1; P39748; Recombinant FEN1 flap cleavage, fluorescence, 15 min; Potency, µM (doses to about 114 µM), for the others: top-dose activity change, negative = inhibition, hits mostly inhibitors; 390,000 tested, 0.35% active; AID 588795; further: on the % scale 0 is the no-effect control and ±100 the full control effect; nearly all actives have a fitted effect of over 65% in size
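Steps: FEN1 (10 nM) dispensed; compound added by pin tool; 15 min at room temperature; substrate added to 50 nM final; reads at 0 min and 15 min; data normalized and fitted (four-parameter Hill).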
POLK inh – inhibitors of human DNA polymerase kappa; Potency, µM (series often up to 107 µM), inactives show at the highest dose activity, negative = inhibition, usual class: inhibitors; purified Pol kappa, fluorescent DNA synthesis assay, 10 min; 400,000 tested, 0.53% active; further: on the % scale 0 is the no-effect control and ±100 the full control effect
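Activity was followed as the change in fluorescence between reads at 0 and 10 min after starting the reaction with 50 nM substrate. Beforehand, 10 nM polymerase had been preincubated with compound for 15 min at room temperature.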
Pol beta inh – inhibitors of human DNA polymerase beta; P06746; Pol beta primer extension/strand displacement, fluorescence kinetic; Potency, µM (titrated, usually from 114 µM), for inactives: top-dose activity change, negative = inhibition, most hits filed as inhibitors; 340,000 tested, 1.3% active; AID 485314; further: on the % scale 0 is the no-effect control and ±100 the full control effect
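Reaction started by 50 nM substrate onto compound-treated Pol beta (10 nM, 15 min preincubation, room temperature); plates read at 0 min and 10 min. Normalized concentration-effect data fitted by four-parameter Hill equation.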
WRN helicase inh – blocks human WRN helicase | 360,000 tested, 0.46% active | Q14191 | WRN helicase unwinding, fluorescent forked duplex, kinetic | Potency, µM (series often up to 114 µM), for the others: at the top dose activity change, negative = inhibition, actives largely listed as inhibitors; further: on the % scale 0 is the no-effect control and ±100 the full control effect; nearly all actives have a fitted effect of over 55% in size
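Primary qHTS, 1536-well format. 20 nM WRN + compound, 15 min RT; start with 100 nM forked fluorophore/quencher duplex, 2 mM ATP (final); kinetic read ex 525/em 598 nm.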
Starred values were filed as active, the others as inactive; ? = inconclusive; nt = no result shown; ! = not active in a repeat; [ ] = dose if it differs, or a comment. The call rests on the fitted dose curve; in most records, active means well fitted curve in the direction sought with a large enough effect; inconclusive means small, poorly fitted or top-dose-only effect, or another doubt; inactive means no such curve, though single readings can be large; an effect the other way counts as inactive or inconclusive. Potency means the concentration at half of the fitted maximal effect.

SMILES	POLH inh	Pol iota inh	FEN1 inhibitor	POLK inh	Pol beta inh	WRN helicase inh
CCN(C(=O)Cn1ncc2c(=O)oc3ccc(C)cc3c21)c1cc(OC)ccc1OC	-21%	?	-11%	-10%	11%	nt
Cc1c(NS(=O)(=O)c2cccc(C(=O)NCc3ccco3)c2)c(=O)n(-c2ccccc2)n1C	?	35µM*	?	-36%	nt	?
CC(C)OC(=O)CC(=O)c1sc2nc3c(cc2c1N)CN(C)CC3	?	11µM*	?	?	40µM*	?
C/C=C1\COC(C(=O)NCCN2CCOCC2)(C(F)(F)F)C=C1C=C(C)C (configuration not stated)	nt	11%	8%	-9%	nt	nt
COc1cccc(CNC(=O)C2CCN(c3ncnc4c3nc3n4CCCCC3)CC2)c1	-3%	?	-15%	-21%	100µM*!	-5%
O=C(Cn1ncn2nc(-c3cccs3)cc2c1=O)NCc1ccccc1Cl	-12%	-27%	15%	-18%	2%	nt
CC(=O)OCON[N+]([O-])=NC1CCCCC1	nt	-10%	-19%	1%	nt	nt
Cc1ccc(-n2nc3c(N4CCC(C(=O)NCc5ccccc5C)CC4)nnc(C)c3c2C)cc1	50µM*	?	9%	2%	89µM*	-15%[11.6 µM]
Nc1nc(SCC(=O)Nc2ncc(Cl)cc2Cl)n[nH]1	?	79µM*	8%	-41%	nt	-12%[11.6 µM]
O=C(Cn1ncc2c3ccccc3n(Cc3cccc(Cl)c3)c2c1=O)Nc1ccc(F)cc1F	?	?	3%	?	22µM*	nt
O=C(CSc1nc2sc3c(c2c(=O)n1-c1ccccc1)CCCC3)N/N=C/c1ccc(C(=O)O)cc1	?	40µM*	4%	?	?	1%[11.6 µM]
COC(=O)C1=C[C@@H](C(=O)OC)C2C3=C(C(=O)[C@@]2(C)NC(=O)c2ccccc2)[C@H](C)n2c(=O)n(C)c(=O)n2[C@@H]3C1 (some centres not stated)	nt	19%	-3%	14%	nt	nt
COc1ccccc1OCCCSc1nc(-c2ccc(C(C)(C)C)cc2)nc2cc(=O)[nH]n12	79µM*	?	-13%	?	?	nt
Cc1cccc2c1N(Cc1ccccc1OCCC(C)C)C(=O)C2=O	nt	?	-8%	-11%	23%	nt
CCO/C(=C/c1sc2ccc(OC)cc2[n+]1CCCS(=O)(=O)[O-])CC	-3%	-16%	11%	-13%	-1%	-4%
CC1(C)C=Cc2c(c3c(c4c(=O)c(-c5ccc(O)cc5)coc24)OC(C)(C)CC3)O1	-14%	3%	-4%	-9%	11µM*	-2%
Clc1ccc(-c2nnc3sc(-c4ccc(Br)o4)nn23)cc1	?	89µM*	-1%	-16%	0%	-37%
O=c1cc(-c2ccccc2F)[nH]c2cc3c(cc12)OCO3	nt	nt	nt	9%[60.1 µM]	nt	nt
CC(=O)Nc1ccc(/C(C)=N/Nc2nc(Nc3ccccc3)nc(N3CCOCC3)n2)cc1	-17%	98%	-17%	-7%	-7%	-3%
COc1ccccc1CNc1ncnc2c1c(-c1ccccc1)cn2-c1cccc(C)c1	-11%	4%	-13%	-14%[60.1 µM]	3%	nt
N#Cc1ccc(/C=N/NC(=S)Nc2ccc(S(=O)(=O)N3CCOCC3)cc2)cc1	-17%	23%	-3%	-2%	-2%	-11%
CCc1ccc(-n2c(=O)c3ccccc3n(CC(=O)NCCc3ccc(OC)c(OC)c3)c2=O)cc1	-8%	-6%	-14%	-17%	15%	nt
CCOC(=O)C1=C(c2ccccc2)N=c2s/c(=C\c3cc(OC)c(OC)c(OC)c3)c(=O)n2C1c1cccs1 (configuration not stated)	-12%	?	-3%	-18%	3%	-22%
COc1cccc(C2Nc3ccc4ccccc4c3C3=C2C(=O)CCC3)c1O (configuration not stated)	-12%	155%	8%	1%	89µM*	11%
O=C(O)c1ccccc1-c1ccccc1C(=O)Nc1ccc2c(c1)[nH]c(=O)c1ccccc12	50µM*	232%	-5%	-10%	12%	-33%
SMILES	POLH inh	Pol iota inh	FEN1 inhibitor	POLK inh	Pol beta inh	WRN helicase inh
CCN1CCN(C2=CC3=CC(=C(C#N)C#N)CCC3CC2)CC1 (configuration not stated)	-11%	?	-29%	-10%	9%	25µM*
CC(=O)Nc1ccc(NC(=O)CCc2ccc(C)o2)cc1	-18%	19%	21%	8%	26%	-1%
CC(=O)N1CCN(/[N+]([O-])=N/Oc2ccc([N+](=O)[O-])cc2[N+](=O)[O-])CC1	nt	?	4%	6%	nt	nt
COc1ccc(NC(=O)Cn2c(=O)n(-c3cccc(C(F)(F)F)c3)c(=O)c3sccc32)cc1	-5%	11%	21%	-4%	0%	nt
Cc1nc2c(C(=O)NCCc3ccc(Cl)cc3)c[nH]n2c(=O)c1Cc1ccccc1F	?	71µM*	?	-13%	?	nt
COc1ccc(NC(=O)Nc2cccs2)cn1	-14%	39%	12%	-13%	19%	5%
O=C(COC(=O)c1ccc2ncsc2c1)Nc1ncc(Cl)cc1Cl	8.9µM*	?	-6%	-6%	0%	-29%
CC(C)C(NC(=O)/C(=C/c1ccco1)NC(=O)c1ccc(Br)o1)C(=O)O (configuration not stated)	20µM*	?	9%	?	40µM*	-7%
Cn1cnc2nc(NCCO)nc(NCc3ccccc3)c21	nt	nt	nt	3%[19.4 µM]	nt	nt
O=C(NCc1ccccc1)c1ccc2c(c1)sc1nc(-c3ccc(F)cc3)cn12	-6%	0%	5%	11%	0%	nt
COc1ccc(N=Nc2ccc(N)nc2N)cc1	-11%	9%	3%	-7%	-5%	-12%
Cc1cc(=O)oc2cc(OCc3ccc(C(=O)N4CCN(c5ccccc5)CC4)cc3)ccc12	3%	121%	-3%	-2%	11µM*	-11%
CCCCNC(=O)CSc1nc2cc3c(cc2c(=O)n1CCCC(=O)NCc1ccc2c(c1)OCO2)OCO3	-5%	89µM*	-9%	-5%[60.1 µM]	38%	nt
CCCS(=O)(=O)N1CCN(Cc2ccccc2OCC)CC1	-3%	7%	-7%	-9%	89µM*	7%
O=c1c(O)c(-c2ccc(O)cc2O)oc2cc(O)cc(O)c12	7.9µM*	4µM*	28µM*	4.2µM*	4.5µM*	nt
CCC[C@H]1COCCS(=O)(=O)N1Cc1cccc(F)c1	nt	29%	-7%	-14%	nt	nt
